Assay results: publication PMC3218832

Tests used:
Assay in all cases: protein binding microarray; high values mean tight binding
Conditions in all cases: dsDNA, one strand shown
RELARELA (p65 homodimer) = RELARELA (p65 homodimer) (Homo sapiens, UniProt Q04206 1-307)
p50p50 homodimer = p50p50 homodimer (Homo sapiens, UniProt P19838 7-356)
p52p52 homodimer = biological target: T1, p52p52 homodimer (Homo sapiens, UniProt Q00653 4-332)
T1 sequence: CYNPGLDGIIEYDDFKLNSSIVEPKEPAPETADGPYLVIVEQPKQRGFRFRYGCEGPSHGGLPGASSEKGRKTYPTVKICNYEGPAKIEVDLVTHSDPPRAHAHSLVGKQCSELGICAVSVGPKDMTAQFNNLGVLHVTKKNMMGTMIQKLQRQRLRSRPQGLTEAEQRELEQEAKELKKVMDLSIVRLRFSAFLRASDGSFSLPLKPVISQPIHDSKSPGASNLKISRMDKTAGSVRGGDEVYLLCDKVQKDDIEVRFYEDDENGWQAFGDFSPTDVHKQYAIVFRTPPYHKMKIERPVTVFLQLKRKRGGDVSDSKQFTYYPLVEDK

[1] = biological target: RELA (p65) subunit of heterodimer;p50 subunit (Homo sapiens;Homo sapiens, UniProt Q04206;P19838 1-307;7-356)
Chain of RELA (p65) subunit of heterodimer;p50 subunit (Q04206 1-307, chain 1 of 2): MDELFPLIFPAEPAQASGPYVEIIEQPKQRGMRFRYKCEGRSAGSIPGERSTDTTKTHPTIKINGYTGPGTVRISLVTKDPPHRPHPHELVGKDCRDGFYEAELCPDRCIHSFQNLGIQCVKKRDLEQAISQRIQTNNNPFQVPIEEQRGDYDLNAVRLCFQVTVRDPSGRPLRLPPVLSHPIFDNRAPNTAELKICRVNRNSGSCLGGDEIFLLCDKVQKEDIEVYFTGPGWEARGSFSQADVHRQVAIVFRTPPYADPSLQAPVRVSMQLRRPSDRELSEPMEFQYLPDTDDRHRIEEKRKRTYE
Chain of RELA (p65) subunit of heterodimer;p50 subunit (P19838 7-356, chain 2 of 2): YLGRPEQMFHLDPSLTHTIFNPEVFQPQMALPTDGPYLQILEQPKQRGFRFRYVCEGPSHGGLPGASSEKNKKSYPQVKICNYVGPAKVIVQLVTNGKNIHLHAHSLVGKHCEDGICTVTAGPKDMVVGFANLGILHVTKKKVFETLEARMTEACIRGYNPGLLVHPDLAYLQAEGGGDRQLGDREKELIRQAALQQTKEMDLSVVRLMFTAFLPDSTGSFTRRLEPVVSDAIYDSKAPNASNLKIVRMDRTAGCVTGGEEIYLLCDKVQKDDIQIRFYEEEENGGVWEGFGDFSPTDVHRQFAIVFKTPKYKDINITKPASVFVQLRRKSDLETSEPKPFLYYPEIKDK

[2] = biological target: RELA (p65) subunit of heterodimer;p52 subunit (Homo sapiens;Homo sapiens, UniProt Q04206;Q00653 1-307;4-332)
RELB subunit;p50 subunit = RELB subunit;p50 subunit (Homo sapiens;Homo sapiens, UniProt Q01201;P19838 120-401;7-356)
RELB subunit;p52 subunit = biological target: T2, RELB subunit;p52 subunit (Homo sapiens;Homo sapiens, UniProt Q01201;Q00653 120-401;4-332)
T2 sequence 1: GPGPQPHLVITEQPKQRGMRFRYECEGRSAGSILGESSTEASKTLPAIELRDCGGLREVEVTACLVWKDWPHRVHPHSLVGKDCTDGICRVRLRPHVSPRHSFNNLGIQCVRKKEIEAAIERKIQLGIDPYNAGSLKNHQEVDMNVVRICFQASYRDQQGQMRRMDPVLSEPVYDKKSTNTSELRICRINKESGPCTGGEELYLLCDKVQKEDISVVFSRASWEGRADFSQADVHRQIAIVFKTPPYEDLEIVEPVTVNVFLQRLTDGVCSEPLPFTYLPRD
T2 sequence 2: T1 sequence

[3] = biological target: C-Rel subunit;p50 subunit (Homo sapiens;Homo sapiens, UniProt Q04864;P19838 1-285;7-356)
[4] = biological target: T3, C-Rel subunit;p52 subunit (Homo sapiens;Homo sapiens, UniProt Q04864;Q00653 1-285;4-332)
T3 sequence 1: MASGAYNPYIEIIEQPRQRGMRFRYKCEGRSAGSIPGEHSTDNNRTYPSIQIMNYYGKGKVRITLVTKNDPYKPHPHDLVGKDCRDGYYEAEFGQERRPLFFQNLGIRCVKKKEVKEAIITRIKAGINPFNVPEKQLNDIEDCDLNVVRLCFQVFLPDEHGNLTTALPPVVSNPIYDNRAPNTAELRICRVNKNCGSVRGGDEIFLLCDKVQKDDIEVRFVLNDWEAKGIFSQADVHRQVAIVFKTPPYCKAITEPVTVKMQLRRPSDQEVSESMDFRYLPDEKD
T3 sequence 2: T1 sequence

Chain of p50p50 homodimer (P19838 7-356): as the sequence (P19838 7-356, chain 2 of 2) above
Chain of RELARELA (p65 homodimer) (Q04206 1-307): as the sequence (Q04206 1-307, chain 1 of 2) above

Sequence	binding signal (RELARELA (p65 homodimer))	binding signal (p50p50 homodimer)	binding signal (p52p52 homodimer)	binding signal [1]	binding signal [2]	binding signal (RELB subunit;p50 subunit)	binding signal (RELB subunit;p52 subunit)	binding signal [3]	binding signal [4]
AAGAGCTTCCC	0.146 z-score	-0.795 z-score	-0.487 z-score	-0.305 z-score	-0.49 z-score	-0.563 z-score	-0.671 z-score	-0.423 z-score	-0.463 z-score
AAAATCGCCCT	-0.445 z-score	-0.836 z-score	-0.395 z-score	-0.458 z-score	-0.504 z-score	-0.55 z-score	-0.442 z-score	-0.504 z-score	-0.384 z-score
GGAAGCCTCCC	-0.446 z-score	-1.14 z-score	-0.595 z-score	-0.524 z-score	-0.721 z-score	-0.789 z-score	-0.717 z-score	-0.888 z-score	-0.726 z-score
CGGATTGCCCC	2 z-score	0.548 z-score	0.518 z-score	1.35 z-score	0.991 z-score	0.497 z-score	0.607 z-score	1.07 z-score	0.987 z-score
AAATGCCCCCC	0.508 z-score	1.24 z-score	0.957 z-score	1.43 z-score	1.32 z-score	1.4 z-score	1.57 z-score	1.28 z-score	0.954 z-score
CGAATACCCCT	0.147 z-score	1.13 z-score	0.86 z-score	1.17 z-score	1.12 z-score	1.03 z-score	1.63 z-score	0.876 z-score	0.881 z-score
CAAAATGCCCT	0.196 z-score	-0.106 z-score	-0.35 z-score	-0.0537 z-score	-0.15 z-score	-0.464 z-score	-0.38 z-score	-0.13 z-score	-0.0299 z-score
CGGAGCGCCCT	-0.577 z-score	-1.84 z-score	-0.701 z-score	-0.94 z-score	-0.911 z-score	-1.13 z-score	-0.954 z-score	-1.21 z-score	-1.01 z-score
AAGATGGCCCT	-0.837 z-score	-0.78 z-score	-0.556 z-score	-0.621 z-score	-0.715 z-score	-0.275 z-score	-0.142 z-score	-0.828 z-score	-0.686 z-score
AAGTAAGTCCC	0.51 z-score	1.02 z-score	0.587 z-score	0.837 z-score	0.459 z-score	1.1 z-score	0.647 z-score	0.768 z-score	0.419 z-score
GGATATGCCCT	0.304 z-score	-1.18 z-score	-0.574 z-score	-0.276 z-score	-0.49 z-score	-0.93 z-score	-0.689 z-score	-0.384 z-score	-0.294 z-score
GAGAGTTCCCC	1.61 z-score	1.06 z-score	1.71 z-score	1.77 z-score	1.55 z-score	1.7 z-score	1.62 z-score	1.21 z-score	1.67 z-score
AGAGGCGTCCC	-0.0545 z-score	-0.0189 z-score	0.07 z-score	-0.193 z-score	-0.01 z-score	0.139 z-score	0.267 z-score	-0.234 z-score	-0.17 z-score
GAAGACCTCCT	-0.649 z-score	-2.61 z-score	-0.857 z-score	-0.905 z-score	-0.909 z-score	-1.23 z-score	-0.869 z-score	-1.61 z-score	-0.944 z-score
AGGGTGCCCCT	-0.552 z-score	0.473 z-score	0.342 z-score	0.511 z-score	0.658 z-score	0.571 z-score	1.16 z-score	0.426 z-score	0.644 z-score
GGAGACTTCCC	1.11 z-score	0.00445 z-score	0.117 z-score	0.505 z-score	0.17 z-score	-0.132 z-score	-0.125 z-score	0.335 z-score	0.286 z-score
AAGTATTCCCT	0.729 z-score	0.846 z-score	0.794 z-score	0.606 z-score	0.612 z-score	0.683 z-score	0.852 z-score	0.812 z-score	0.523 z-score
GGAAGACTCCT	-0.12 z-score	-1.87 z-score	-0.778 z-score	-0.958 z-score	-1.02 z-score	-1.23 z-score	-0.943 z-score	-1.17 z-score	-0.891 z-score
GAGGTGACCCC	-0.476 z-score	-0.386 z-score	-0.328 z-score	-0.534 z-score	-0.428 z-score	-0.385 z-score	-0.19 z-score	-0.788 z-score	-0.26 z-score
CGGTTCATCCT	-0.997 z-score	-1.12 z-score	-0.513 z-score	-0.88 z-score	-0.9 z-score	-0.96 z-score	-0.765 z-score	-1.41 z-score	-1.01 z-score
CGATACACCCT	-0.54 z-score	-0.733 z-score	-0.36 z-score	-0.642 z-score	-0.613 z-score	-0.424 z-score	-0.507 z-score	-0.73 z-score	-0.561 z-score
AAATTGGCCCC	-0.344 z-score	0.122 z-score	-0.144 z-score	0.118 z-score	-0.121 z-score	0.375 z-score	0.258 z-score	0.04 z-score	-0.0339 z-score
GGAGTCTCCCC	1.17 z-score	0.531 z-score	0.409 z-score	1.27 z-score	0.997 z-score	0.547 z-score	0.514 z-score	0.822 z-score	0.954 z-score
AAAGAGACCCT	-1.1 z-score	-0.515 z-score	-0.457 z-score	-0.679 z-score	-0.542 z-score	-0.626 z-score	-0.766 z-score	-1.12 z-score	-0.688 z-score
CGGAGGTTCCC	1.2 z-score	-0.355 z-score	-0.258 z-score	0.387 z-score	-0.0508 z-score	-0.291 z-score	-0.115 z-score	0.126 z-score	-0.0163 z-score
CAGAGTGTCCC	0.916 z-score	0.0211 z-score	0.161 z-score	0.185 z-score	0.144 z-score	0.304 z-score	0.434 z-score	0.274 z-score	0.221 z-score
AGAGGTTCCCC	0.439 z-score	1.06 z-score	1.33 z-score	1.54 z-score	1.33 z-score	1.41 z-score	1.64 z-score	1.37 z-score	1.14 z-score
AAGATAATCCT	-0.605 z-score	-1.55 z-score	-0.666 z-score	-1.04 z-score	-0.884 z-score	-1.14 z-score	-0.91 z-score	-1.26 z-score	-0.848 z-score
AGAGTGTCCCT	0.267 z-score	0.607 z-score	0.823 z-score	0.527 z-score	0.604 z-score	0.851 z-score	1.25 z-score	0.738 z-score	0.669 z-score
CAGGATCCCCT	-0.318 z-score	1.34 z-score	1.3 z-score	1.91 z-score	1.43 z-score	1.79 z-score	1.65 z-score	1.34 z-score	0.975 z-score
